Tg IFNy HTS: inhibitors of Toxoplasma gondii growth with IFN-gamma; hit rate 3.8% among 69,000; Toxoplasma gondii growth in IFN-gamma-treated host cells; stronger effect = lower value; activity change, negative = inhibition, % (test concentration not listed); in the data active means activity change below about -70%, passing the limit was not always enough;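 further: host cells are HeLa cells infected with Toxoplasma gondii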
Numbers without * were called inactive; ! = not confirmed by another sample. Shown is part of a subset that was picked to be rich in hits.

Results for CCOc1ccc(-c2nc(Cn3nnc(C(=O)Nc4cc(C)cc(C)c4)c3C)c(C)o2)cc1 ?
Tg IFNy HTS: -53

What do the screens show for `COc1ccc(CNC(=O)Cn2ncc3c(N4CCC(C)CC4)ncnc32)cc1`?
Tg IFNy HTS: -85*

Results for CCOC(=O)c1cccnc1N1Cc2cnc(CC(C)C)nc2C1 ?
Tg IFNy HTS: 0

How did C[C@H](CO)N1C[C@H](C)[C@H](CN(C)C(=O)c2cc(-c3ccccc3)on2)OCc2cnnn2CCCC1=O do in these assays?
Tg IFNy HTS: -76*

What do the screens show for `COc1cc(C(=O)n2c(SCc3ccc(C)cc3)nc3ccccc32)cc(OC)c1OC`?
Tg IFNy HTS: 167

What do the screens show for `COc1cccc(N(Cc2nc(-c3cccc(C)c3)oc2C)S(=O)(=O)c2ccccc2)c1`?
Tg IFNy HTS: -47

What do the screens show for `Cc1ccc(-c2nnc(CNCCSc3nnnn3C)o2)n1C`?
Tg IFNy HTS: 4

What do the screens show for `CC(C)CN1C(=O)CCc2cc(NS(=O)(=O)c3ccccc3F)ccc21`?
Tg IFNy HTS: -59

Results for O=C(Sc1ccc(Cl)cc1)c1cnn(-c2ccc(Cl)cc2)c1C(F)(F)F ?
Tg IFNy HTS: -95*

What do the screens show for `CC(C)c1cccc(NC(=O)Cn2ncc3c(N4CCN(c5ccccn5)CC4)ncnc32)c1`?
Tg IFNy HTS: -93*

How did Cc1nc(C)c(C(=O)c2ccccc2)cc1C(=O)c1ccccc1 do in these assays?
Tg IFNy HTS: -10

Results for CC(=O)[C@@]1(O)CCC2C3CCC4=CC(=O)CC[C@]4(C)C3CC[C@@]21C (some centres undefined) ?
Tg IFNy HTS: -11

What do the screens show for `CCOc1cc(C(=O)NCCc2csc(-c3ccc(F)cc3)n2)cc(OCC)c1OCC`?
Tg IFNy HTS: 25

Results for c1cc(-c2cnn3cc(-c4ccc(N5CCNCC5)cc4)cnc23)c2cccnc2c1 ?
Tg IFNy HTS: -84*

How did Cc1ccc(S(=O)(=O)NCCc2csc(-c3ccc(Cl)cc3)n2)s1 do in these assays?
Tg IFNy HTS: -18

What do the screens show for `COc1cc(N2CCc3ccc(=O)[nH]c3CC2)ncn1`?
Tg IFNy HTS: 5

Results for N#Cc1cc2c(cc1C#N)N1CCCc3cccc(c31)O2 ?
Tg IFNy HTS: -92*

How did CCNC(=O)c1cccc(-c2cc(N)nc3[nH]ccc23)c1 do in these assays?
Tg IFNy HTS: 22

Results for Cn1ncc2c1C(COCC1CC1)N(Cc1ccco1)CC2 (centres undefined) ?
Tg IFNy HTS: -5

How did COc1ccc(C=O)c(OC)c1 do in these assays?
Tg IFNy HTS: 10

How did Cc1cccc(-c2nc(Cn3nnc(-c4nc(-c5cccc(F)c5)no4)c3C)c(C)o2)c1 do in these assays?
Tg IFNy HTS: -9

How did COc1nc2c(c(-c3ccco3)c1C#N)Cc1cc(NC(C)=O)ccc1-2 do in these assays?
Tg IFNy HTS: 8

How did COc1ccc(C(=O)N(Cc2cccc(OC)c2)C2(C(=O)NCc3ccccc3)CCN(C(C)=O)CC2)cc1 do in these assays?
Tg IFNy HTS: -83*

How did CC(C)CCN1C2(CCN(S(=O)(=O)c3ccccc3)C2)c2ccccc2S1(=O)=O (centres undefined) do in these assays?
Tg IFNy HTS: -17

How did Cc1cc(C2CCCN(S(=O)(=O)N3CCOCC3)C2)ccn1 (centres undefined) do in these assays?
Tg IFNy HTS: -1

Results for COc1cc(C(=O)Nc2ccc(N3CCCCC3)c(C(F)(F)F)c2)nc(OC)n1 ?
Tg IFNy HTS: -82*

Results for CC(C)Cc1ccc(S(=O)(=O)N2CCC3(CC2)NCCN=C3NCc2ccc3c(c2)OCO3)cc1 ?
Tg IFNy HTS: -37

What do the screens show for `O=C(NCc1cccnc1)c1ccccc1NS(=O)(=O)Cc1ccc(F)cc1`?
Tg IFNy HTS: 4

How did CCN(Cc1cccc(OC)c1)C(=O)c1c(O)cccc1O do in these assays?
Tg IFNy HTS: 0

How did CCCSc1ccc2nc(NC(=O)OC)[nH]c2c1 do in these assays?
Tg IFNy HTS: -78*!

How did CN(C)C[C@@H]1CC2CN(Cc3cccs3)CCC2N1C (some centres undefined) do in these assays?
Tg IFNy HTS: 6

Results for COc1cccc(C(=O)N2CCN(S(=O)(=O)c3cc4c5c(c3)CCC(=O)N5CCC4)CC2)c1 ?
Tg IFNy HTS: -15

Results for CN(C)S(=O)(=O)CCNC(=O)C(=O)N1CCc2ccccc21 ?
Tg IFNy HTS: -1

How did COc1cccc(CNC(=O)N2CCc3nc(-c4ccccc4)sc3C2)c1 do in these assays?
Tg IFNy HTS: 33

What do the screens show for `Cc1ccc2c3c(c(SCC(=O)N4CCN(C(=O)c5ccco5)CC4)nc2c1)CCCC3`?
Tg IFNy HTS: -31

How did O=C(CC1Nc2c3ccccc3nc(=S)n2C1=O)NCc1cccc(Cl)c1 (centres undefined) do in these assays?
Tg IFNy HTS: 10

Results for Cc1ccc(NC(=O)c2nnn(Cc3nc(-c4ccc(OC(C)C)cc4)oc3C)c2C)c(C)c1 ?
Tg IFNy HTS: -98*

Results for COc1ccc(/C=C/c2nc3ccccc3s2)cc1 ?
Tg IFNy HTS: 28

Results for O=C(c1cc2cccnc2n(Cc2ccc(F)cc2)c1=O)N1CCOCC1 ?
Tg IFNy HTS: -2

Results for NC(=O)N1CCC2(CC1)CC(=O)N(CC1CCCO1)c1ccccc12 (centres undefined) ?
Tg IFNy HTS: -8

What do the screens show for `Cc1cc(Nc2ccc(C(=O)O)cc2)nc(N)n1`?
Tg IFNy HTS: 68

What do the screens show for `CCCc1c(C(=O)Nc2ccc3ccccc3n2)cnn1-c1ccccc1`?
Tg IFNy HTS: -37

How did c1cnc(N2CC[C@@]3(C[C@H](N4CCCC4)CCO3)C2)nc1 do in these assays?
Tg IFNy HTS: -3

Results for CCNC(=O)Cc1ccc(-c2ccc3c(c2)OCCO3)cc1 ?
Tg IFNy HTS: -74*

How did CCN1C(=O)CCC2C1CCN2C(=O)c1ccc2[nH]ccc2c1 (centres undefined) do in these assays?
Tg IFNy HTS: 0

What do the screens show for `CCN(CC)c1ccc2c(Oc3ccc(-c4ccccc4)cc3)cc(=O)oc2c1`?
Tg IFNy HTS: -24

Results for O=C(c1ccncc1)N1CCC2OCCCC2(COc2ccccn2)C1 (centres undefined) ?
Tg IFNy HTS: 3

What do the screens show for `Cc1c(Cl)cccc1NC(=O)Cn1c(=O)cc(C(=O)N(C)C)c2ccccc21`?
Tg IFNy HTS: 6

Results for CS(=O)(=O)N1CCC2(CC1)CC(NCc1cccs1)c1ccccc12 (centres undefined) ?
Tg IFNy HTS: -94*

What do the screens show for `COCCOc1cc(CNc2ccccc2-c2nnn(C)n2)ccc1OC`?
Tg IFNy HTS: 6

Results for COC(=O)c1ccc(-c2noc(CN(C)Cc3cc4ccccc4s3)n2)cc1 ?
Tg IFNy HTS: 10

High-throughput results deposited in PubChem by Broad Institute.
